Data: PubChem BioAssay (NCATS)
Results filed as inconclusive are left out. Active and inactive are the calls of the source. The call rests on the fitted dose curve; in most records, active means well fitted inhibition curve with a large enough effect; inconclusive means small, poorly fitted or top-dose-only effect, or effect the other way, or another doubt; inactive means flat fitted curve, though single readings scatter.

Assay: qHTS Assay for Identification of Small Molecule Antagonists for Thrombopoietin (TPO) Signaling Pathway (AID 918); further: nearly all actives have a fitted effect of over 60% in size
Conditions: TPO-dependent cell signaling reporter, antagonist mode
Summary of the method: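 Inhibitors of TPO signaling are sought by stimulating IL-3-starved murine Ba/F3 cells (human TPO receptor, Glycoprotein IIb-driven luciferase) with TPO at its EC50 of 26 pM alongside compound. After 24 hrs at 37 C, reporter luminescence is measured.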
Potency means the concentration at half of the fitted maximal effect.

O=[N+]([O-])c1ccc(-c2nc(-c3ccc(F)cc3)c(-c3ccncc3)[nH]2)cc1
Potency: 12.6 µM (active)

CC(C)N(CCC(=O)c1ccc2ccccc2c1)Cc1ccccc1
Potency: 2.51 µM (active)
